From PubChem
ClpP mod = qHTS Assay for Activators of ClpP. purified B. subtilis ClpP, FRET peptide cleavage, 20 min. Potency, µM (series often up to 57.5 µM). hit rate 1.9% among 340,000. AID 651965, 2013; active = well fitted falling curve with a large enough effect; inconclusive = small, poorly fitted or top-dose-only effect; inactive = no such curve, though single readings can be large or run the other way; also: the source files actives as falling curves though it sought activators and does not explain the sign; nearly all actives have a fitted effect of over 65% in size
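ClpP 10 microg/mL final, pH 8 Tris/KCl buffer with BSA, glycerol, Tween-20; compound pinned in; FRET-FV substrate; RT 20 min; Ex320/Em430; ΔFRET vs ADEP 5.8 microM, DMSO, no enzyme.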
D3 antag = antagonists of human D3 dopamine receptor. P35462. D3R cells, DiscoveRx beta-arrestin luminescence, antagonist mode; hits give low values. max response, negative = inhibition, %. hit rate 2.5% among 360,000; in the data active = max response below about -50%; inconclusive = no clear call, values can overlap the other calls
Target sequence (P35462 whole entry, looked up): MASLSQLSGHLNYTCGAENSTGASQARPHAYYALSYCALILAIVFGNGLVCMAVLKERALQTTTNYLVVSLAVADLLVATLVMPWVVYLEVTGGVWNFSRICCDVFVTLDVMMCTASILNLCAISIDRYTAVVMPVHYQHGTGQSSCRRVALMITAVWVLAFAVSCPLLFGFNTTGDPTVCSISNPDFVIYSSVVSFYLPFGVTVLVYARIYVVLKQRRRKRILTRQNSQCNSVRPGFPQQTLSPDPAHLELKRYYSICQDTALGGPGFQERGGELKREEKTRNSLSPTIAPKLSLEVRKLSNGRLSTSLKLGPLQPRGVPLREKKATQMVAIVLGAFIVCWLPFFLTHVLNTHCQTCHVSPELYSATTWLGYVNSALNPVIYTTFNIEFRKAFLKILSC
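Cells expressing the human receptor were seeded at 1500 cells/well, incubated overnight at 37 degrees C in 5% CO2, then exposed to library compounds with dopamine controls for 90 minutes at 37 degrees C before luminescent detection.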
D3 ag = D3 dopamine receptor (human) agonism; P35462; D3R DiscoveRx beta-arrestin cells, luminescence, 90 min; max activation, %; hit rate 0.58% among 410,000; AID 652048; in the data active = max activation above about 30%
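Agonist-mode cell screen: cells plated at 1500/well and incubated overnight at 37 °C, then exposed to library compounds for 90 min at 37 °C. Detection reagent was added for 30–60 min at room temperature, and luminescence was read.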
DT40 TDP1 CPT = DT40-hTDP1 cell growth loss with CPT; chicken DT40 Tdp1-/-;hTDP1 cells + 20 nM CPT, ATP luminescence, 48 h; Potency, µM (top dose mostly 46.2 µM), hits mostly inhibitors; hit rate 12% among 420,000; also: nearly all actives have a fitted effect of over 55% in size
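Chicken DT40 Tdp1-/- cells stably complemented with human TDP1 were seeded at 400 cells/well in medium containing 20 nM camptothecin, exposed to pin-transferred compounds, and grown at 37 °C for at least 48 hr. Viability was read as ATP luminescence.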
IL-1B inflam inh = inhibitors of inflammasome signaling (IL-1 beta secretion). THP-1 LPS/ATP IL-1B secretion, AlphaLISA, 16 h; hits give low values. activity change, % at 57.5 µM. AID 743279. hit rate 4.7% among 360,000; in the data active = activity change below about -50%; inconclusive = mostly about -30% to -49%
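Secreted IL-1B measured by AlphaLISA bead assay after 16 h compound exposure of THP-1 cells; compounds (final up to 57.5 uM) added 1 h before LPS (250 ng/mL) and ATP (1.25 mM) stimulation; lower signal means less secretion.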
DT40 TDP1 no CPT = qHTS for Inhibitors of human tyrosyl-DNA phosphodiesterase 1 (TDP1): qHTS in cells in absence of CPT; Potency, µM (top dose mostly 46.2 µM), hits mostly inhibitors; hit rate 15% among 420,000; AID 686978, 2013; DT40 Tdp1-/- hTDP1 cells, no CPT, ATP luminescence, 48 h; also: nearly all actives have a fitted effect of over 55% in size
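Seeded 400 DT40-hTDP1 cells/well (vehicle DMSO, no 20 nM CPT); pinned compounds; ≥48 hr at 37 °C; CellTiter-Glo luminescence as viability measure.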
A number is an active result; . = inactive; ? = inconclusive; / = no result shown; ! = repeats disagree. An excerpt weighted towards active compounds, which were near 21% of everything screened. Unless noted, calls follow the shape of the dose curve; as a rule, active = well fitted inhibition curve with a large enough effect; inconclusive = small, poorly fitted or top-dose-only effect; inactive = flat fitted curve, though single readings scatter.

SMILES	ClpP mod	D3 antag	D3 ag	DT40 TDP1 CPT	IL-1B inflam inh	DT40 TDP1 no CPT
CN(C)CCNC(=O)C1CCN(Cc2cc3ccccc3n2Cc2ccccc2)CC1	.	/	.	20.6µM	/	16.4µM
CCOc1ccc(-c2cc3nc(C4CCN(C(=O)OC(C)(C)C)CC4)c(C(=O)Nc4ccc(C)cc4Cl)cn3n2)cc1	.	/	.	?	/	?
COCc1ccc(O)c2ncccc12	.	-78	.	4.6µM	.	4.6µM
NS(=O)(=O)c1cccc(NC(=O)Nc2ccccc2)c1	.	.	.	.	.	.
Cc1ccnc2nc(NC(=O)c3ccccc3Cl)nn12	.	/	.	.	/	.
COc1cc2c(cc1OC)C(=O)N1[C@H]3c4cc(Cl)ccc4OC[C@@H]3[C@H](c3ccccc3)[C@]1(C)C(=O)N2	.	.	.	21µM	-50	18µM
CCOc1ccc(-n2c(=O)c3sccc3n(CC(=O)NCC3CCCO3)c2=O)cc1 (stereo not drawn)	/	.	.	.	.	.
C/C(=N\NC(=O)c1n[nH]c2c1CCC2)c1ccco1	/	.	.	.	/	?
O=C(c1cccc(S(=O)(=O)NCc2ccccc2)c1)N1CCCC1	/	.	.	.	.	.
CCCOC(=O)c1ccc(NC(=O)CSC2=Nc3ccccc3C3CC=NN23)cc1 (stereo not drawn)	.	.	.	23.1µM	.	?
CSCCC(C(=O)Nc1c(C)cccc1C)n1c(-c2cnc(C)cn2)nc2ccccc21 (stereo not drawn)	.	.	.	?	.	16µM
CCc1nc(NCC2CCCO2)c(C#N)c2c1COC(C)(C)C2 (stereo not drawn)	.	.	.	?	.	.
C=CCOc1ccc(CN(C)CC(=O)Nc2ccccc2[N+](=O)[O-])cc1	.	.	.	?	.	21µM
COc1cccc(NC(=O)CCNS(=O)(=O)c2ccc3c(c2)CCCC(=O)N3)c1	.	/	.	.	/	.
Cc1cccc(NC(=O)C2CCN(S(=O)(=O)c3ccc4c(c3)C(C)(C)C(=O)N4C)CC2)c1C	.	.	.	?	.	?
CCc1ccc(C(=O)c2cn(CC(=O)Nc3cc(OC)cc(OC)c3)c3ccc(CC)cc3c2=O)cc1	.	/	.	.	/	?
C/C(=C\c1ccccc1)CN1CCN(c2cccc(Cl)c2)CC1	.	-137	.	.	.	.
Cc1cc(CNC(=O)c2cnn(-c3ncc4c(n3)-c3ccccc3CC4)c2C2CC2)on1	/	/	/	16µM	/	?
CCCCCCCC(=O)N1CCN(c2cc3c(cc2F)c(=O)c(C(=O)O)cn3CC)CC1	.	.	.	23µM	.	?
O=C(Nc1cccc(/C=C/c2ccccn2)c1)c1cc(Cl)ccn1	/	.	.	?	.	?
Nc1nc(N)c(N=O)c(OCC2CCCCC2)n1	.	.	.	11.6µM	?	7.31µM
COc1ccc2sc(N(CCCN(C)C)C(=O)c3ccc(S(=O)(=O)N(C)Cc4ccccc4)cc3)nc2c1	.	.	.	?	-93	15µM
CC(=O)Nc1ccc(N(C(=O)CNC(=O)c2ccco2)C(C(=O)NCc2ccco2)c2ccccc2F)cc1 (stereo not drawn)	/	.	.	.	.	.
O=C(Nc1c(C(=O)N2CCN(c3ccccc3F)CC2)oc2ccccc12)c1ccccc1F	?	/	.	13µM	/	14.6µM
Nc1nc(SCc2ccccc2)c2ncn(Cc3ccccc3)c2n1	.	.	.	?	-64	?
SMILES	ClpP mod	D3 antag	D3 ag	DT40 TDP1 CPT	IL-1B inflam inh	DT40 TDP1 no CPT
COc1ccc(CCNC(=O)C(=O)NCC2OCCN2S(=O)(=O)c2ccc3c(c2)OCCO3)cc1 (stereo not drawn)	.	.	.	21µM	.	16µM
CCOC(=O)c1c(NC(=O)CCCOc2ccccc2C)sc2c1CCC(C)C2 (stereo not drawn)	.	/	.	.	/	.
CCC(=O)c1ccc2c(c1)N(CCCN(C)C)c1ccccc1S2	.	-109	.	?	?	21µM
O=C(COc1ccc(Cl)cc1)NCc1nnc(SCC(=O)Nc2ccc(F)cc2F)o1	.	.	.	13µM	.	.
CCCCCCCCCCCC1N=C(N)NC(CCCO)=C1C(=O)OC (stereo not drawn)	.	.	.	5.8µM	?	3.66µM
COc1cc(/C=C2\C(=O)N(c3cccc(C(=O)O)c3)N=C2C)ccc1OCc1ccccc1	.	.	.	.	.	?
COc1ccc(CCNC(=O)c2cc(=O)c3cc(C)ccc3o2)cc1OC	.	.	.	?	.	20.6µM
COc1ccc2nc3sc(C(=O)N4CCN(c5ccccc5)CC4)cc3cc2c1	.	/	.	.	/	.
COC(=O)C1CCN(Cc2ccc(OCCCN3CCN(c4ccc([N+](=O)[O-])cc4)CC3)cc2)CC1	/	-51.7	.	7.31µM	.	10.3µM
Cc1cccc(CN2C(=O)c3ccccc3S(=O)(=O)c3ccc(C(=O)NC4CCCCC4)cc32)c1	.	/	.	.	/	.
O=C(COc1ccccc1C(=O)Nc1ccccc1)NCCCCc1ccccc1	.	/	/	?	/	18µM
